# Assay outcomes deposited in PubChem by National Center for Advancing Translational Sciences (NCATS).
# Tau fluor counter: Counterscreen qHTS for Inhibitors of Tau Fibril Formation, Fluorescence Polarization; tau K18 P301L Alexa594 fluorescence, heparin fibrillization; Potency, µM (series often up to 57.7 µM); actives 0.93% (n = 280,000); note: nearly all actives have a fitted effect of over 55% in size
#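 Human K18 P301L tau (15 uM unlabeled plus 0.24 uM Alexa 594-labeled, final) in 100 mM sodium acetate pH 7 was mixed with compound and 20 uM heparin and incubated 6 hr at 37 C.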
# Tau fibril FP: qHTS for Inhibitors of Tau Fibril Formation, Fluorescence Polarization; Potency, µM (titrated, usually from 57.7 µM), hits mostly inhibitors; Microtubule-associated protein tau (Homo sapiens), P10636; actives 0.39% (n = 280,000); K18 P301L tau heparin fibrillization, Alexa594 FP, 6 h; note: nearly all actives have a fitted effect of over 55% in size
#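 Human tau K18 […] P301L fragment, 15 uM unlabeled plus 0.24 uM Alexa 594-labeled tau (final), with compound and 20 uM heparin in 100 mM sodium acetate pH 7; 6 hr at 37 C, then Alexa 594 FP read.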
# ALDH1A1 block: qHTS Assay for Inhibitors of Aldehyde Dehydrogenase 1 (ALDH1A1); Potency, µM (titrated, usually from 75.3 µM), actives largely listed as inhibitors; Aldehyde dehydrogenase 1A1 (Homo sapiens), P00352; Purified ALDH1A1, NADH fluorescence, propionaldehyde substrate; actives 7.3% (n = 220,000); active = well fitted inhibition curve with a large enough effect, not every such curve was filed as active; inconclusive = small, poorly fitted or top-dose-only effect, or another doubt; inactive = no such curve, though single readings can be large or run the other way
# NPSR antagonist: qHTS Assay for Antagonists of the Neuropeptide S Receptor: cAMP Signal Transduction; Q6W5P4; CHO-NPSR cells, cAMP TR-FRET, antagonist mode; Potency, µM (series often up to 38.3 µM), most hits filed as inhibitors; actives 1% (n = 220,000); AID 1461, 2008; note: nearly all actives have a fitted effect of over 50% in size
# Target sequence (Q6W5P4 whole entry, looked up): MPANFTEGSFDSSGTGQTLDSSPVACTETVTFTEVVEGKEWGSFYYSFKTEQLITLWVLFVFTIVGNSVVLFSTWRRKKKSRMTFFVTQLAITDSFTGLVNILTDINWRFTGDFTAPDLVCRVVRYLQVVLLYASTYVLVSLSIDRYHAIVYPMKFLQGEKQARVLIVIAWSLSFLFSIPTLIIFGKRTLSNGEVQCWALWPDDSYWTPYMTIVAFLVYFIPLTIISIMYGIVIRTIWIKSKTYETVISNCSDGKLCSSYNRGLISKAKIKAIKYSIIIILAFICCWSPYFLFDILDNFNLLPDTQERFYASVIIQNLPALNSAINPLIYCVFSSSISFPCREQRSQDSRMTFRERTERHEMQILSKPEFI
# Tau fibril ThT: qHTS for Inhibitors of Tau Fibril Formation, Thioflavin T Binding; actives 2.1% (n = 270,000); recombinant tau K18 P301L (four-repeat tau fragment), heparin-induced fibrillization, ThT fluorescence; Potency, µM (doses to about 57.4 µM), usual class: inhibitors; Microtubule-associated protein tau (Homo sapiens), P10636; note: nearly all actives have a fitted effect of over 55% in size
#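 In this qHTS, human K18 P301L tau is incubated with compound and heparin for 6 hr at 37 C, and Thioflavin T fluorescence then reports fibril load.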
# HPGD inh: qHTS Assay for Inhibitors of HPGD (15-Hydroxyprostaglandin Dehydrogenase). AID 894, 2007. actives 4.3% (n = 150,000). Potency, µM, usual class: inhibitors. purified HPGD, NADH fluorescence kinetic, PGE2 substrate; active = well fitted inhibition curve with a large enough effect, not every such curve was filed as active; inconclusive = small, poorly fitted or top-dose-only effect, or another doubt; inactive = no such curve, though single readings can be large or run the other way
#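 NADH formation kinetics: reaction with 30 uM PGE2 and 1 mM NAD+ (final), 20 nM enzyme, Tris-HCl pH 8 with Tween 20, after 15 min compound preincubation at room temperature. Fluorescence change, last versus first of five reads.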
# A number is an active result; - = inactive; ? = inconclusive; . = no result shown; [ ] = another dose, or the depositor's remark. The list is not random: actives were taken first. Their share in the collection is about 9.5%. Unless noted, calls come from the whole dose curve; as a rule, active = well fitted curve in the direction sought with a large enough effect; inconclusive = small, poorly fitted or top-dose-only effect, or another doubt; inactive = no such curve, though single readings can be large; an effect the other way counts as inactive or inconclusive.
SMILES,Tau fluor counter,Tau fibril FP,ALDH1A1 block,NPSR antagonist,Tau fibril ThT,HPGD inh
CC1=Nc2ccccc2/C1=C\c1sc(Nc2ccc(C)cc2)nc1O,11.2µM[quencher],?,-,-,7.94µM,-
COc1ccc(NCc2ccc([N+](=O)[O-])s2)cc1,-,-,-,-,?,-
C/C(Cl)=C\Cn1c(O)c(N=NC(N)=S)c2ccccc21,?,-,1µM,?,?,.
CC(=C1C(=O)c2ccccc2C1=O)N1CCC(C(N)=O)(N2CCCCC2)CC1,-,-,20µM,-,32µM,-
CCN(CC)S(=O)(=O)c1cc(C(=O)Nc2cccnc2)ccc1Cl,-,-,4.47µM,-,-,-
Cc1ccc(NC(=O)/C=C/c2ccc(C)o2)c(C)c1,-,-,.,.,-,.
O=c1c2nnn(Cc3ccc(Cl)cc3)c2ncn1Cc1ccc(F)cc1,-,-,-,-,-,28µM
CC(=O)Nc1ccc2c(c1)C(=O)c1ccccc1C2=O,-,-,3.5µM,-,?,-
CCCCCNC(=O)c1cc2c(=O)n3ccccc3nc2n1C,?,-,.,.,?,.
Cc1ccc(/C=C/C(=O)N2CC(C)CC(C)C2)o1 (centres undefined),-,-,10µM,-,?,?
C/C=C/Cn1c(SCCCc2ccccc2)nc2c1c(=O)[nH]c(=O)n2C,-,-,?,-,?,-
CSc1ccc(/C=N/n2c(C)cc(C)cc2=O)cc1,-,-,-,-,-,-
Cc1cc(O)ccc1N/C=C(\C#N)c1nc2ccccc2o1,-,-,-,-,-,?
COc1ccc(OCC(=O)OCc2cc(=O)n3cc(C)sc3n2)cc1,-,-,.,.,-,.
O=C1/C(=C/c2cccnc2)SC(=S)N1Nc1ccccc1,?,?,.,-[7.67 µM],28µM,.
CN(CCO)c1ccc([N+](=O)[O-])cc1C(=O)O,-,-,22.4µM,-,-,-
COc1c2c(cc3c1C(CC(O)C(C)C)N(C)CC3)OCO2 (centres undefined),-,-,-,.,-,-
Cc1ccc(NC(=O)Cn2cccc2)cc1Cl,-,-,11µM,-,-,16µM
CCOC(=O)c1c(C)oc2ncnc(Nc3cc(C)cc(C)c3)c12,-,?,.,.,-,.
CCCCCCNC(=O)c1cc(-c2ccco2)nc2ccccc12,-,-,?,-,-,?
CO[C@H]1COC(=O)C/C=C\[C@@H](C)COC(=O)[C@H]2CCCN2C(=O)C/C=C\[C@H]1C,-[11.6 µM],-[11.6 µM],-[13.5 µM],.,-[11.5 µM],.
COc1ccc(OC)c(Nc2nc(NCCC(C)C)nc(N)c2[N+](=O)[O-])c1,20µM[quencher],-,.,?,25.1µM,.
O=C(CNC(=S)N(Cc1ccccc1F)C1CCCCC1)NCCCN1CCOCC1,-,-,?,-,-,.
O=S(=O)(Nc1ccc(Cl)cc1)c1ccc(NS(=O)(=O)c2ccc3c(c2)OCCO3)cc1,?,14.1µM,.,.,-,.
Cc1ccc2nc(-c3c[nH]c4ccccc34)c(Nc3ccccc3)n2c1,?,-,.,.,-,.
COc1ccc(/C=C2\C(=O)ON=C2c2cccc([N+](=O)[O-])c2)cc1,-,-,18µM,?,?,.
Cc1ccc(N2C(=O)CCSC23C(=O)N(Cc2ccccc2)c2ccccc23)cc1 (centres undefined),-,-,.,.,?,.
CC(/C=C/C(=O)c1ccc(C)cc1)=C\c1ccccc1,-,-,-,-,?,-
